Screening results from PubChem BioAssay.
HT1080 IDH1KD tx: toxicity to HT-1080 IDH1 knockdown cells (counter line); HT-1080 IDH1 knockdown viability, ATP luminescence, 48 h; Potency, µM (highest dose often 46.1 µM), for the others: at the top dose activity, negative = toxicity, hits mostly cytotoxic; hit rate 2% among 360,000;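 note: 0% = DMSO wells and -100% = cell-free medium wells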
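Luminescent ATP read-out (CellTiter-Glo, 10 min at room temperature) after 48 h compound exposure at 37 °C gave viability of IDH1-knockdown HT-1080 cells. Activity was normalised to DMSO and cell-free wells, then fitted as concentration-response curves.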
HT1080-NT tox: kills 2HG-producing HT-1080-NT fibrosarcoma cells. HT-1080-NT fibrosarcoma viability, CellTiter-Glo ATP luminescence, 48 h. Potency, µM (highest dose often 46.1 µM), inactives show top-dose activity, negative = less viability, actives largely listed as cytotoxic. hit rate 1.6% among 360,000. AID 686970;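 note: NT is the 2HG producing partner of a matched IDH1 knockdown line; 0% = DMSO-treated cells and -100% = media-only wells without cells; nearly all actives have a fitted effect of over 55% in size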
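Compounds were tested in concentration-response format on HT-1080-NT cells for 48 hours at 37 degrees C. Cell viability came from CellTiter-Glo luminescence; curves were classified by r2, response magnitude and activity.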
TDP1 cell noCPT: qHTS for Inhibitors of human tyrosyl-DNA phosphodiesterase 1 (TDP1): qHTS in cells in absence of CPT; hit rate 15% among 420,000; DT40 Tdp1-/- hTDP1 cells, no CPT, ATP luminescence, 48 h; Potency, µM (doses to about 46.2 µM), for inactives: top-dose activity change, negative = growth inhibition, most hits filed as inhibitors; note: nearly all actives have a fitted effect of over 55% in size
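Camptothecin absent (DMSO only). Human TDP1-complemented DT40 knockout cells, 400 cells/well, 37 °C for minimum 48 hr; ATP measured via CellTiter-Glo, 30 min dark incubation, luminescence.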
DT40 TDP1 CPT: DT40-hTDP1 cell growth loss with CPT | AID 686979 | Potency, µM (highest dose often 46.2 µM), for the others: top-dose activity change, negative = growth inhibition, hits mostly inhibitors | hit rate 12% among 420,000 | chicken DT40 Tdp1-/-;hTDP1 cells + 20 nM CPT, ATP luminescence, 48 h; note: nearly all actives have a fitted effect of over 55% in size
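Cell growth measured by CellTiter-Glo luminescence after a minimum 48 h, 37 C compound exposure with 20 nM CPT in Tdp1-knockout DT40 cells stably expressing hTDP1, seeded 400/well; qHTS titration format.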
KB-V1 cytotox: kills drug-selected multidrug resistant KB-V1 cells; KB-V1 MDR cells viability, CellTiter-Glo, 72 h; Potency, µM (titrated, usually from 46.1 µM), most hits filed as cytotoxic; hit rate 3.4% among 400,000; note: nearly all actives have a fitted effect of over 60% in size
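KB-V1, DMEM (no phenol red) + 10% FBS; cpd pin-transferred, titration series; 72 h, 37 degrees C; CellTiter-Glo, luminescence. Data normalized, curve-fit.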
KB-3-1 tox: KB-3-1 parental cell cytotoxicity. hit rate 1.4% among 400,000. Potency, µM (doses to about 46.1 µM), actives largely listed as cytotoxic. KB-3-1 viability, CellTiter-Glo ATP luminescence, 72 h; note: nearly all actives have a fitted effect of over 60% in size
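KB-3-1 parental drug-naive adenocarcinoma cells in DMEM/10% FBS, incubated 72 h at 37 C with pin-transferred compounds across a concentration series. Viability by CellTiter-Glo luminescence; concentration-response curves fitted after normalization.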
Starred values were filed as active, the others as inactive; i = inactive; ? = inconclusive; . = no result shown; ! = repeats disagree. Sampled rows, rich in hits. Any-hit rate of the full collection: about 19%. Calls come from the whole dose curve; as a rule, active = well fitted curve in the direction sought with a large enough effect; inconclusive = small, poorly fitted or top-dose-only effect, or another doubt; inactive = no such curve, though single readings can be large; an effect the other way counts as inactive or inconclusive. Unless noted, % is set by controls: 0 for no effect and ±100 for the full control effect; potency is the fitted concentration of half-maximal effect.

SMILES	HT1080 IDH1KD tx	HT1080-NT tox	TDP1 cell noCPT	DT40 TDP1 CPT	KB-V1 cytotox	KB-3-1 tox
CCN(CC)C(=O)CSc1nc(-c2ccccc2F)nc2c1Cc1c(CO)cnc(C)c1O2	.	.	4.6µM*	3.7µM*	i	i
CCN(CC)c1ccc(C=Nc2ccccc2C)c(O)c1	0%	0%	9%	0%	?	i
CCOc1ccc(CCNS(=O)(=O)c2cnc[nH]2)cc1OCC	0%	5%	-17%	2%	i	i
CCCCNC(=O)[C@@H]1Cc2ccccc2N1C(=O)[C@H](N)CC	.	.	?	-11%	.	.
C=CCOc1c(Br)cc(CNc2ccc(NC(=O)C(C)C)c(OC)c2)cc1OCC	-18%	-19%	16µM*	21µM*	i	i
CCCc1c(-c2ccc(F)cc2F)ncn1Cc1cccc(-c2ccccc2)c1	?	?	4.1µM*	5.2µM*	?	?
CC(NC(=O)C1CCN(C(=O)[C@@H]2Cc3ccccc3CN2)CC1)c1ccccc1 (some centres not stated)	-4%	2%	14%	0%	i	i
O=C(/C=C/c1ccccc1Cl)NCCc1ccccc1	-1%	13%	-23%	-6%	16µM*	i
C[C@H](NC(=O)c1nc[nH]c1C(=O)N1CCNCC1)C(=O)OC(C)(C)C	9%	2%	2%	7%	i	i
Cc1cc(C)c(-c2cc(NC(=O)CSc3nncn3C)n(-c3ccccc3)n2)cc1C	-23%	-6%	21µM*	18µM*	i	i
Cc1c(CN(C)C)c2c(n1Cc1ccccc1)C(=O)c1ccccc1-2	16µM*	23µM*	?	?	?	?
O=C(Cc1cccc2ccccc12)NCCOc1ccccc1F	-15%	-5%	-24%	-27%	?	i
CN(Cc1cn[nH]c1-c1ccc2c(c1)OCO2)C1CCOCC1	10%	-3%	4%	17%	i	i
COc1ccc(-c2csc(NC(=O)c3cc(=O)c4ccccc4o3)n2)cc1OC	-1%	-1%	5.8µM*	?	?	i
COc1cc(-c2cc(NC=O)c3ncc(-c4ccc(C(C)=O)cc4)n3c2)ccc1O	18µM*	?	8.2µM*	9.2µM*	i	?
Cc1cc(C)cc(Cn2c3ccc(NC(=S)NCc4ccccc4F)cc3c(=O)n2C)c1	?	-25%	?	?	i	i
O=C(NC1CC1)C1CCN(C2CCN(C(=O)c3c(F)cccc3Cl)CC2)CC1	1%	-2%	11%	-7%	i	i
CC(O)(c1ccc(F)c(F)c1)c1nc(-c2ccc(F)c(Cl)c2)cs1 (configuration not stated)	?	33µM*	?	?	i	i
Cc1ccc(C)c(NC(=O)Cn2cnc3nc4c(cc3c2=O)CCCC4)c1	.	.	?	-29%	i	i
c1ccc(-c2cccc(N3CCC4(CCNCC4)CC3)c2)cc1	.	.	8.2µM*	9.2µM*	.	.
CCC(C)(C)C1CCC2(CC1)NC(=S)N(c1ccccc1)N2 (configuration not stated)	18µM*	?	-7%	15%	i	?
CCCC(=O)Nc1ccc(C(=O)NCCc2ccc(F)cc2)cc1	30%	17%	-18%	-24%	15µM*	i
CNC(=O)/C(C#N)=C/c1ccc(-c2nc3ccccc3s2)o1	25%	24%	?	-4%	i	i
CCCCC[C@@H](/C=C/C1C(=O)C=C[C@H]1C/C=C\CCCC(=O)OC)OC(C)=O (some centres not stated)	?	?	6.5µM*	9.2µM*	?	?
